Records with an inconclusive call do not appear. Activity calls are given as the source filed them. Rule for the calls: active = hit-call score of the fitted dose curve at least 0.9, where 1 is the maximum; inconclusive = response in the unintended direction; inactive = score below 0.9.
How the values were obtained:
[1] = molecular target: human Dual Specificity Protein Phosphatase 3 (DUSP3), DUSP3 (gene 1845) (UniProt P51452); assay: NVS_ENZ_hDUSP3: NovaScreen (NVS) Enzymatic Assay for human Dual Specificity Protein Phosphatase 3 (DUSP3) (AID 2283152);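 note: phosphatase activity of recombinant human DUSP3 on a fluorogenic substrate without cells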
Sequence of human Dual Specificity Protein Phosphatase 3 (DUSP3), DUSP3 (gene 1845) (P51452 whole entry, looked up): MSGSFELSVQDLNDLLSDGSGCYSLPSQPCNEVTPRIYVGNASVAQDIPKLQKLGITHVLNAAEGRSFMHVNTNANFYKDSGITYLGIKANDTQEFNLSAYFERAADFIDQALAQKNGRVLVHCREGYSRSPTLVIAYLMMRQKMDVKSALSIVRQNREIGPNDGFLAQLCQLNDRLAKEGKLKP
How it was run: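 Cell-free assay with recombinant human DUSP3 and fluorogenic substrate, read by fluorescence intensity. Primary screen ran duplicate at 25 uM; actives followed up in concentration series; loss of signal versus DMSO scored.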

[2] = molecular target: human Ephrin type-A Receptor 1 (EphA1), EPHA1 (gene 2041) (UniProt P21709); assay: NVS_ENZ_hEphA1: NovaScreen (NVS) Enzymatic Assay for human Ephrin type-A Receptor 1 (EphA1) (AID 2283158);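 note: activity is signal loss versus DMSO meaning EphA1 kinase inhibition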
Sequence of human Ephrin type-A Receptor 1 (EphA1), EPHA1 (gene 2041) (P21709 whole entry, looked up): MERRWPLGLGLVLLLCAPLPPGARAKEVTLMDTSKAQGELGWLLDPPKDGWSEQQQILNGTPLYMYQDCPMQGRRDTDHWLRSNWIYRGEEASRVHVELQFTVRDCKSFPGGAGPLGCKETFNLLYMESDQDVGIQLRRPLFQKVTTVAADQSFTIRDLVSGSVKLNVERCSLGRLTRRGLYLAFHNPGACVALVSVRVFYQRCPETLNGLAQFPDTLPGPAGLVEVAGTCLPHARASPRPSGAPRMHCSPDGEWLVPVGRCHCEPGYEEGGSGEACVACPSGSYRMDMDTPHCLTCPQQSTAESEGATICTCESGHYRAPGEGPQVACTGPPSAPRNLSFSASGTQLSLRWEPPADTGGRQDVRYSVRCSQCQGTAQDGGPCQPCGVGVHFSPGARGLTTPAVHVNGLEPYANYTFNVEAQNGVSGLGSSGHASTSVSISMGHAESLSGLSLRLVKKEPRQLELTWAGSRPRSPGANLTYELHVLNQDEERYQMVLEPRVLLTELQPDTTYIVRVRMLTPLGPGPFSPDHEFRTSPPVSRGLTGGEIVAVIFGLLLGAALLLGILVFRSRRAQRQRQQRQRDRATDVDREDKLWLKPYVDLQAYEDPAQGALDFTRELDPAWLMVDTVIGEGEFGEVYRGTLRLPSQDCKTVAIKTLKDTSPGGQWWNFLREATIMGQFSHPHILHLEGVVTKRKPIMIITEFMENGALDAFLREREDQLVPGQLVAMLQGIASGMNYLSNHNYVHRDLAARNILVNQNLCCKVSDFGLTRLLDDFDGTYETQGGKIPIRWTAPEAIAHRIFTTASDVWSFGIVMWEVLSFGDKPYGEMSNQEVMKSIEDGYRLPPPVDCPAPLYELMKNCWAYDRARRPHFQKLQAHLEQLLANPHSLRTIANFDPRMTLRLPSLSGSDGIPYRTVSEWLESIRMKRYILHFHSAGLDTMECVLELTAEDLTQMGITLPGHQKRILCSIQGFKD
How it was run: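 Biochemical kinase assay run cell-free; 1 h incubation; readout is fluorescence with mobility-shift separation of product. Concentration-response up to 50 uM for actives from a 25 uM screen.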

[3] = molecular target: human Esterase Plasma (ES), BCHE (gene 590) (UniProt P06276); assay: NVS_ENZ_hES: NovaScreen (NVS) Enzymatic Assay for human Esterase Plasma (ES) (AID 2283157)
Sequence of human Esterase Plasma (ES), BCHE (gene 590) (P06276 whole entry, looked up): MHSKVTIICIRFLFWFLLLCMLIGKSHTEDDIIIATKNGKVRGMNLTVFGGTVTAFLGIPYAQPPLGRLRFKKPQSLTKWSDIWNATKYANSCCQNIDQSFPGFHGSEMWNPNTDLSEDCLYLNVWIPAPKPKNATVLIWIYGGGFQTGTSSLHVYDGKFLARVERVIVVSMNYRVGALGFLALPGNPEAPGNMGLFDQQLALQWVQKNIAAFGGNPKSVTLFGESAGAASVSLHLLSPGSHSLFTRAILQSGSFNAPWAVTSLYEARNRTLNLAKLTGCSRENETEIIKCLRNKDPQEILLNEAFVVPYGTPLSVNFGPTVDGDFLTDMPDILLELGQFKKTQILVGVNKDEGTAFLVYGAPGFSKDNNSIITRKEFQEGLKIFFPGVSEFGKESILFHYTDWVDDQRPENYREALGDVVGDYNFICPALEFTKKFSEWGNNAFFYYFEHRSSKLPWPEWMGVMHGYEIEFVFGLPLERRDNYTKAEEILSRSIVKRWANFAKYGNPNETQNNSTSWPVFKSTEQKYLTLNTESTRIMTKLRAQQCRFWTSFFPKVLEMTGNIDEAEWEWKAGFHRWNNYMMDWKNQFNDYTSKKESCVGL
How it was run: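 Esterase from human plasma, cell-free, colorimetric absorbance read 0.25 h after dosing. Screened at 25 uM in duplicate, with threshold-passing chemicals run in concentration-response up to 50 uM; loss of signal fitted versus DMSO.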

rat CYP2B1, gene 24300 = assay: NVS_ADME_rCYP2B1: NovaScreen (NVS) CYP450-related Enzyme Activity (ADME) Assay for rat CYP2B1 (AID 2283117)
How it was run: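 Recombinant rat CYP2B1 with fluorogenic substrate, read at 0.75 h. Primary screen in duplicate at 10 uM; compounds meeting threshold (e.g., 30% inhibition) re-run in concentration-response up to 20 uM. Fitted against acetonitrile control.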

rat CYP3A1, gene 25642 = assay: NVS_ADME_rCYP3A1: NovaScreen (NVS) CYP450-related Enzyme Activity (ADME) Assay for rat CYP3A1 (AID 2283126)
How it was run: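 Cell-free recombinant CYP assay with fluorescent substrate, read 0.5 h after dosing. Screened at 10 uM in duplicate, hits at up to 20 uM in concentration-response; loss of signal versus acetonitrile baseline.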

[4] = molecular target: rat CYP3A2, Cyp3a2 (gene 266682) (UniProt P05183); assay: NVS_ADME_rCYP3A2: NovaScreen (NVS) CYP450-related Enzyme Activity (ADME) Assay for rat CYP3A2 (AID 2283128)
How it was run: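 Cell-free rat CYP3A2 enzyme assay with fluorescent substrate, read 0.5 h after dosing. Primary duplicate screen at 10 uM; actives run in concentration-response up to 20 uM, relative to acetonitrile baseline.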

[5] = molecular target: human Elastase, ELANE (gene 1991) (UniProt P08246); assay: NVS_ENZ_hElastase: NovaScreen (NVS) Enzymatic Assay for human Elastase (AID 2283153)
Sequence of human Elastase, ELANE (gene 1991) (P08246 whole entry, looked up): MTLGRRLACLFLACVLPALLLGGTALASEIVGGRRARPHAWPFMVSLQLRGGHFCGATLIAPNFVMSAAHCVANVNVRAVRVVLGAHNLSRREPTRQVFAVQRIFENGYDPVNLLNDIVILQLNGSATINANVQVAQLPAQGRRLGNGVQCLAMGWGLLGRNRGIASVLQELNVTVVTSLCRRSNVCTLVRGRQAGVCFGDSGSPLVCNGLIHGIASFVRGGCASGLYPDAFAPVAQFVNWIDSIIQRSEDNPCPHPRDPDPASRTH
How it was run: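 Cell-free elastase from human neutrophils, 1.5 h after dosing, activity read by absorbance. Primary screen in duplicate at 25 uM; hits (e.g., 30% inhibition) rerun in singleton concentration-response up to 50 uM, fitted versus DMSO.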

[6] = molecular target: human AMP-activated Protein Kinase, alpha 1 (AMPKa1), PRKAA1 (gene 5562) (UniProt Q13131); assay: NVS_ENZ_hAMPKa1: NovaScreen (NVS) Enzymatic Assay for human AMP-activated Protein Kinase, alpha 1 (AMPKa1) (AID 2283130)
Sequence of human AMP-activated Protein Kinase, alpha 1 (AMPKa1), PRKAA1 (gene 5562) (Q13131 whole entry, looked up): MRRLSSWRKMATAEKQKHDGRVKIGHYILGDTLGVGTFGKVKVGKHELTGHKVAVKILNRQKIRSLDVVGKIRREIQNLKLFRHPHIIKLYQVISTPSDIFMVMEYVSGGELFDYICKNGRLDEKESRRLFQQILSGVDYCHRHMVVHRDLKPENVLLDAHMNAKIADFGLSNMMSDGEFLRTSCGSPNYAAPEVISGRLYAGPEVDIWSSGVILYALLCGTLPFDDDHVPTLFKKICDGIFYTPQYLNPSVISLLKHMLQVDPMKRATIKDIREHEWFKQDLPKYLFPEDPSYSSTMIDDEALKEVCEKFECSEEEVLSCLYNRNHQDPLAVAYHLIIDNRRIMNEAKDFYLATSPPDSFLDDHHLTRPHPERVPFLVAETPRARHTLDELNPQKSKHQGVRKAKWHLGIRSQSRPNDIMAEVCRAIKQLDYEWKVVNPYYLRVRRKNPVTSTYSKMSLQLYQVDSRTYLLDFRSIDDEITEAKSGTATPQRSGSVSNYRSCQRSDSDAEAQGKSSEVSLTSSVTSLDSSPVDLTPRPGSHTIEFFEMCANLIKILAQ
How it was run: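 Recombinant human AMPKα1 activity was measured cell-free by fluorescent substrate conversion with electrophoretic mobility-shift separation, 1 h after dosing. Duplicate single-point screening was at 25 uM; actives (≥30% inhibition) were retested in concentration-response up to 50 uM.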

[7] = molecular target: human Colony Stimulating Factor 1 Receptor (CSF1R), CSF1R (gene 1436) (UniProt P07333); assay: NVS_ENZ_hCSF1R: NovaScreen (NVS) Enzymatic Assay for human Colony Stimulating Factor 1 Receptor (CSF1R) (AID 2283150)
Sequence of human Colony Stimulating Factor 1 Receptor (CSF1R), CSF1R (gene 1436) (P07333 whole entry, looked up): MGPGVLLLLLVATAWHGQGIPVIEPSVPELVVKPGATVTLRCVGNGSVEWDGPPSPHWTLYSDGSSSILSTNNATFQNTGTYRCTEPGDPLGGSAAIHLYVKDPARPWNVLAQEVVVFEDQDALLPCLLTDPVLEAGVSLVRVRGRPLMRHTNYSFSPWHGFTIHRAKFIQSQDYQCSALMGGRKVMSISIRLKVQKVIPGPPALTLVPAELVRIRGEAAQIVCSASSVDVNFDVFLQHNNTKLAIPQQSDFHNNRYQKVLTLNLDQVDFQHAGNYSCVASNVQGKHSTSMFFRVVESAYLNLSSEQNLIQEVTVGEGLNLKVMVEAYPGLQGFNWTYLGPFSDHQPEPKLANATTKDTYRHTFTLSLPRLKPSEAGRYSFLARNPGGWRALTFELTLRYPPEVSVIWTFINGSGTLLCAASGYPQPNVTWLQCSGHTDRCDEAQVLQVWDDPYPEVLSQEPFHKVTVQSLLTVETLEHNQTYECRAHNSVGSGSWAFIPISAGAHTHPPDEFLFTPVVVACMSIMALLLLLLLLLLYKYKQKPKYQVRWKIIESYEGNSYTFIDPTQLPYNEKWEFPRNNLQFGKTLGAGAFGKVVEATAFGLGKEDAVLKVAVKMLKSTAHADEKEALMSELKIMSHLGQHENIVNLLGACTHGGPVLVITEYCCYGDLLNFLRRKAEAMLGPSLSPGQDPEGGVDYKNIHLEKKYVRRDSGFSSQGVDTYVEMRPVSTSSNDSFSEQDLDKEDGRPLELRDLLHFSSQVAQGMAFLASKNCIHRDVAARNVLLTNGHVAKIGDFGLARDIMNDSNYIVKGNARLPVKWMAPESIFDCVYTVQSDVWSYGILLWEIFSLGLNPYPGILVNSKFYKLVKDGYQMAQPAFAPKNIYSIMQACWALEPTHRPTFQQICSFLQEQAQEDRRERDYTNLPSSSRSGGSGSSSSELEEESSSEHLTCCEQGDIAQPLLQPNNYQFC
How it was run: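 Cell-free recombinant human CSF1R kinase with fluorescent substrate, product separated by electrophoretic mobility shift; read 1 h after dosing. Primary screen at 25 uM in duplicate, actives then in concentration-response up to 50 uM, relative to DMSO.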

[8] = molecular target: human Casein Kinase 1-delta (CK1D), CSNK1D (gene 1453) (UniProt P48730); assay: NVS_ENZ_hCK1D: NovaScreen (NVS) Enzymatic Assay for human Casein Kinase 1-delta (CK1D) (AID 2283148)
Sequence of human Casein Kinase 1-delta (CK1D), CSNK1D (gene 1453) (P48730 whole entry, looked up): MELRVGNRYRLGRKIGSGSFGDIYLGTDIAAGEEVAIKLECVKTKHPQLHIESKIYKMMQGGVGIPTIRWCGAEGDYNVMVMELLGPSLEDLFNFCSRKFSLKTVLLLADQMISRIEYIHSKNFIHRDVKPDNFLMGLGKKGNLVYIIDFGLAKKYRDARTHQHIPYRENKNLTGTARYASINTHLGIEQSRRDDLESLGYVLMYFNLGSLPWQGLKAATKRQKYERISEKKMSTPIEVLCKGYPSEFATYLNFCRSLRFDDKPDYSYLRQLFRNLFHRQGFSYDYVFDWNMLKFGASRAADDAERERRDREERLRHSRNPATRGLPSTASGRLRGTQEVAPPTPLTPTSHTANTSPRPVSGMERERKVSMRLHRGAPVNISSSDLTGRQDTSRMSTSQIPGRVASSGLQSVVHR
How it was run: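 Recombinant human CK1-delta, cell-free; fluorescent substrate with electrophoretic mobility-shift separation of product, read 1 h after dosing. Single 25 uM duplicate screen, then concentration-response up to 50 uM; loss of signal vs DMSO.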

[9] = molecular target: human AKT serine/threonine Kinase 1 (AKT1), AKT1 (gene 207) (UniProt P31749); assay: NVS_ENZ_hAKT1: NovaScreen (NVS) Enzymatic Assay for human AKT serine/threonine Kinase 1 (AKT1) (AID 2283138)
Sequence of human AKT serine/threonine Kinase 1 (AKT1), AKT1 (gene 207) (P31749 whole entry, looked up): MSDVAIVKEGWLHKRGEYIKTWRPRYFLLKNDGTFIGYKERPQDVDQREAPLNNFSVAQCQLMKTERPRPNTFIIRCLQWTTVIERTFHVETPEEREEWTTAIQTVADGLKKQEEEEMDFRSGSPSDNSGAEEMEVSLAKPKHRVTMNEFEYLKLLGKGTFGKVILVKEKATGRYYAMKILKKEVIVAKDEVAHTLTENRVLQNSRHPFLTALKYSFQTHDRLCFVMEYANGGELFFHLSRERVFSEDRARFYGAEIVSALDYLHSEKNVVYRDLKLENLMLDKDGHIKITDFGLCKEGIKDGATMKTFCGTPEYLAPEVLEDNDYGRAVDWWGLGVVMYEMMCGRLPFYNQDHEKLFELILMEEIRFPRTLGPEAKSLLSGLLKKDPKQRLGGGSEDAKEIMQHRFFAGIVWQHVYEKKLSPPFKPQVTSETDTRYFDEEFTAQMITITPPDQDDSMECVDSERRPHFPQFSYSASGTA
How it was run: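 Cell-free recombinant enzyme with substrate; activity read by fluorescence intensity after electrophoretic mobility shift separating substrate from product, 1 h after dosing. Single-concentration duplicates at 25 uM, then singleton concentration-response up to 50 uM; loss of signal versus DMSO.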

[10] = molecular target: human Ephrin type-A Receptor 2 (EphA2), EPHA2 (gene 1969) (UniProt P29317); assay: NVS_ENZ_hEphA2: NovaScreen (NVS) Enzymatic Assay for human Ephrin type-A Receptor 2 (EphA2) (AID 2283155)
How it was run: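 Cell-free recombinant EphA2 kinase with specific substrate, 1 h, fluorescence with electrophoretic mobility-shift separation of substrate and product. Primary screen at 25 uM in duplicate; hits retested in singleton concentration-response up to 50 uM, referenced to DMSO.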

[11] = molecular target: human Aurora Kinase A - serine/threonine-protein Kinase 6 (AurA), AURKA (gene 6790) (UniProt O14965); assay: NVS_ENZ_hAurA: NovaScreen (NVS) Enzymatic Assay for human Aurora Kinase A - serine/threonine-protein Kinase 6 (AurA) (AID 2283142)
How it was run: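 Cell-free enzymatic assay with human Aurora A, 1 hour after dosing. Fluorescent substrate turnover detected after electrophoretic mobility shift separation of substrate and product. Screened at 25 uM, actives retested in concentration-response up to 50 uM.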

CDK2 (gene 1017) = CDK2 (gene 1017) (UniProt P24941); assay: NVS_ENZ_hCDK2: NovaScreen (NVS) Enzymatic Assay for human Cyclin-Cependent Kinase 2 (CDK2) (AID 2283144)
How it was run: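 Cell-free recombinant human CDK2 with fluorescent substrate, product separated by electrophoretic mobility shift; 1 hr read. Primary screen at 25 uM in duplicate, actives retested in concentration-response up to 50 uM; loss of signal versus DMSO.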

[12] = molecular target: human Epidermal Growth Factor Receptor (EGFR), EGFR (gene 1956) (UniProt P00533); assay: NVS_ENZ_hEGFR: NovaScreen (NVS) Enzymatic Assay for human Epidermal Growth Factor Receptor (EGFR) (AID 2283151)
How it was run: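 Cell-free kinase assay, fluorescence plus electrophoretic mobility shift separating substrate and product, read 1 hour after dosing; loss of signal vs DMSO. Duplicate screen at 25 uM, then concentration-response to 50 uM.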

[13] = molecular target: human Caspase 2 (CASP2), CASP2 (gene 835) (UniProt P42575); assay: NVS_ENZ_hCASP2: NovaScreen (NVS) Enzymatic Assay for human Caspase 2 (CASP2) (AID 2283135)
Sequence of human Caspase 2 (CASP2), CASP2 (gene 835) (P42575 whole entry, looked up): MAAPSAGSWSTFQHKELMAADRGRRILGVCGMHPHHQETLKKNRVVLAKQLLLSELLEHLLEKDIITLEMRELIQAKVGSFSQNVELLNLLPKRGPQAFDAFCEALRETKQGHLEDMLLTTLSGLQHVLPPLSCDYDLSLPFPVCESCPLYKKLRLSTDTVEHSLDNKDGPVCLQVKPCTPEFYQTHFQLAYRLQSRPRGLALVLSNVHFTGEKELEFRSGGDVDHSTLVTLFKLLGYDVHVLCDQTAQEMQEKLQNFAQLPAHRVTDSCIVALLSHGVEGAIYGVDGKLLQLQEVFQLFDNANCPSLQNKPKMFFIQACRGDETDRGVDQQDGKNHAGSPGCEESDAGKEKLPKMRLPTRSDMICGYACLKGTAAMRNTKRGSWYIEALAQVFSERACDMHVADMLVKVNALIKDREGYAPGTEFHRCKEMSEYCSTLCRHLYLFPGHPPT
How it was run: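 E. coli-expressed enzyme in a cell-free protease assay, fluorescence read 1 h after dosing. Compounds at 25 uM in duplicate, with concentration-response up to 50 uM for hits; loss of signal against DMSO baseline.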

[14] = molecular target: human Caspase 5 (CASP5), CASP5 (gene 838) (UniProt P51878); assay: NVS_ENZ_hCASP5: NovaScreen (NVS) Enzymatic Assay for human Caspase 5 (CASP5) (AID 2283137)
How it was run: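 Recombinant E. coli-expressed human caspase 5 in a cell-free enzyme assay; fluorescence intensity read 2 hours after chemical dosing. Single-concentration duplicate screen at 25 uM, then concentration-response up to 50 uM for hits; DMSO negative control.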

[15] = molecular target: human Beta-secretase (BACE), BACE1 (gene 23621) (UniProt P56817); assay: NVS_ENZ_hBACE: NovaScreen (NVS) Enzymatic Assay for human Beta-secretase (BACE) (AID 2283140);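 note: hits are inhibitors that reduce fluorescent substrate signal versus DMSO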
How it was run: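 Cell-free fluorescence-intensity assay of recombinant BACE1 expressed in SF9 cells, read 1 hour after dosing. Loss of signal indicates reduced protease activity, fitted relative to DMSO negative control. Primary screen at 25 uM in duplicate; actives followed in concentration series.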

[16] = molecular target: human AKT serine/threonine Kinase 2 (AKT2), AKT2 (gene 208) (UniProt P31751); assay: NVS_ENZ_hAKT2: NovaScreen (NVS) Enzymatic Assay for human AKT serine/threonine Kinase 2 (AKT2) (AID 2283141)
How it was run: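 Cell-free fluorescence/electrophoretic mobility shift readout of recombinant human AKT2 activity, 1 h after chemical dosing. Duplicate primary screen at 25 uM, then singleton concentration-response up to 50 uM; loss of signal versus DMSO baseline.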

**Q.** For `CC(C)Nc1ccc(Nc2ccccc2)cc1`, which AC50 [1] is on record?
**A.** 2.71 µM (active)

**Q.** And the outcome [2]?
**A.** inactive

**Q.** For `CCNc1nc(Cl)nc(NC(C)(C)C)n1`, which outcome [3] is on record?
**A.** inactive

**Q.** Which results are given for `CO/N=C(/C(=O)OC)c1ccccc1COc1ccccc1C`?
**A.** outcome (rat CYP2B1, gene 24300): inactive; AC50 (rat CYP3A1, gene 25642): 6.96 µM (active); AC50 [4]: 6.28 µM (active)

**Q.** How did the outcome (rat CYP2B1, gene 24300) turn out when `O=c1ssc(Cl)c1Cl` was run?
**A.** inactive

**Q.** And the AC50 [1]?
**A.** 6.98 µM (active)

**Q.** How did the outcome [5] turn out when `c1ccc2c(c1)Nc1ccccc1S2` was run?
**A.** inactive

**Q.** Which results are given for `CSC(C)(C)C=NO`?
**A.** outcome [6]: inactive; outcome [7]: inactive

**Q.** With `CCOS(=O)(=O)OCC` as the compound, how does the outcome [8] read?
**A.** inactive

**Q.** `CCOP(=S)(Oc1ccc([N+](=O)[O-])cc1)c1ccccc1` (configuration not stated) was tested. Which outcome [9] did it give?
**A.** inactive

**Q.** How did the outcome [10] turn out when `Cc1ccc([N+](=O)[O-])cc1C` was run?
**A.** inactive

**Q.** What does the source list for `CC(C)(C)OOC(C)(C)C`?
**A.** outcome [9]: inactive; outcome [11]: inactive; outcome (CDK2 (gene 1017)): inactive; outcome [7]: inactive; outcome [12]: inactive; outcome [2]: inactive

**Q.** `CCOP(=S)(OCC)SCSCC` was tested. Which outcome [13] did it give?
**A.** inactive

**Q.** What about the outcome [9] of the same compound?
**A.** inactive

**Q.** For `c1ccc(OP(Oc2ccccc2)Oc2ccccc2)cc1`, which outcome [8] is on record?
**A.** inactive

**Q.** What about the AC50 [5] of the same compound?
**A.** 37 µM (active)

**Q.** Which results are given for `Cc1ccc2c(c1N)C(=O)c1ccccc1C2=O`?
**A.** AC50 [14]: 6.72 µM (active); AC50 [2]: 19.2 µM (active)

**Q.** For `O=P(Oc1ccccc1)(Oc1ccccc1)Oc1ccccc1`, which outcome [10] is on record?
**A.** inactive

**Q.** For `CCCN(CCC)c1c([N+](=O)[O-])cc(C(C)C)cc1[N+](=O)[O-]`, which outcome [15] is on record?
**A.** inactive

**Q.** With `O=P1(N(CCCl)CCCl)NCCCO1` (configuration not stated) as the compound, how does the outcome [6] read?
**A.** inactive

**Q.** What about the outcome [12] of the same compound?
**A.** inactive

**Q.** And the outcome [3]?
**A.** inactive

**Q.** Which outcome [13] does the source give for `COCCOCCO` here?
**A.** inactive

**Q.** Which outcome [2] does the source give for `Nc1ccc(Cl)cc1` here?
**A.** inactive

**Q.** Which outcome [16] does the source give for `CC(C)(C)c1ccc(O)cc1` here?
**A.** inactive

**Q.** How did the outcome [7] turn out when `CCC(C)(C)c1ccc(O)cc1` was run?
**A.** inactive

**Q.** How did the AC50 [1] turn out when `CCOP(=S)(OCC)SCn1nnc2ccccc2c1=O` was run?
**A.** 19.6 µM (active)

**Q.** `CCOP(=S)(OCC)SCSc1ccc(Cl)cc1` was tested. Which AC50 [1] did it give?
**A.** 17.3 µM (active)
